Assay [1] deals with Plasmodium falciparum Sir2 (PF13_0152, Sir2A). The assay can be described thus: Plasmodium falciparum Sir2A binding compounds – biochemical, small-molecule microarray, 635 nm fluorescence, primary screen (AID 1098).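 Further: score merges spot fluorescence intensity with its signal-to-noise ratio.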 The note with it: fluorescence 635 nm, higher = more signal.
Assay [2] is described as follows: probe aDKK1 binding to arrayed compounds – biochemical, biotinylated probe, 635/667 nm fluorescence, primary screen (AID 1099).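 Further: score merges 667nm spot fluorescence with signal to noise across triplicate slides.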 The note with it: small-molecule microarray, higher = more signal.
The nature of assay [3]: probe aCHRDL2 binding to arrayed compounds – biochemical, biotinylated probe, 635/667 nm fluorescence, primary screen (AID 1100). The note with it: small-molecule microarray, higher = more signal.
A short description of assay [4]: change in splice reporter luminescence, either direction, cell-based, HEK293, spliceosome inhibition project, primary screen (AID 1101).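 Further: HEK293 cells carrying a splicing-competent luciferase reporter gene; test concentration not given here.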 The note with it: HEK293 splicing luciferase reporter, 24 h, higher = more signal, called active from +8 up or from −8 down.
Assay [5] addresses Fibroblast growth factor 10 (Homo sapiens) (UniProt O15520). The assay can be described thus: compounds binding fibroblast growth factor 10 – biochemical, small-molecule microarray, 635 nm fluorescence, primary screen (AID 1102). The note with it: FGF10 binding, fluorescence 635 nm, higher = more signal.
Assay [6] deals with glycogen synthase kinase-3 (GSK3A per assay name; protocol says GSK3B). As to the kind of experiment: compounds binding glycogen synthase kinase-3 – biochemical, small-molecule microarray, 635 nm fluorescence, GSK3A, primary screen (AID 1103). Further: the record names both GSK3A and GSK3B. The note with it: fluorescence 635 nm, higher = more signal.
Assay [7] deals with Epidermal growth factor receptor (Homo sapiens) (UniProt P00533). The assay can be described thus: compounds binding epidermal growth factor receptor – biochemical, small-molecule microarray, 635 nm fluorescence, primary screen (AID 1104).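 Further: score merges 667 nm emission intensity with spot signal to noise over triplicate slides.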 The note with it: EGFR binding, higher = more signal.
Chain of Epidermal growth factor receptor (Homo sapiens) (P00533 whole entry, looked up): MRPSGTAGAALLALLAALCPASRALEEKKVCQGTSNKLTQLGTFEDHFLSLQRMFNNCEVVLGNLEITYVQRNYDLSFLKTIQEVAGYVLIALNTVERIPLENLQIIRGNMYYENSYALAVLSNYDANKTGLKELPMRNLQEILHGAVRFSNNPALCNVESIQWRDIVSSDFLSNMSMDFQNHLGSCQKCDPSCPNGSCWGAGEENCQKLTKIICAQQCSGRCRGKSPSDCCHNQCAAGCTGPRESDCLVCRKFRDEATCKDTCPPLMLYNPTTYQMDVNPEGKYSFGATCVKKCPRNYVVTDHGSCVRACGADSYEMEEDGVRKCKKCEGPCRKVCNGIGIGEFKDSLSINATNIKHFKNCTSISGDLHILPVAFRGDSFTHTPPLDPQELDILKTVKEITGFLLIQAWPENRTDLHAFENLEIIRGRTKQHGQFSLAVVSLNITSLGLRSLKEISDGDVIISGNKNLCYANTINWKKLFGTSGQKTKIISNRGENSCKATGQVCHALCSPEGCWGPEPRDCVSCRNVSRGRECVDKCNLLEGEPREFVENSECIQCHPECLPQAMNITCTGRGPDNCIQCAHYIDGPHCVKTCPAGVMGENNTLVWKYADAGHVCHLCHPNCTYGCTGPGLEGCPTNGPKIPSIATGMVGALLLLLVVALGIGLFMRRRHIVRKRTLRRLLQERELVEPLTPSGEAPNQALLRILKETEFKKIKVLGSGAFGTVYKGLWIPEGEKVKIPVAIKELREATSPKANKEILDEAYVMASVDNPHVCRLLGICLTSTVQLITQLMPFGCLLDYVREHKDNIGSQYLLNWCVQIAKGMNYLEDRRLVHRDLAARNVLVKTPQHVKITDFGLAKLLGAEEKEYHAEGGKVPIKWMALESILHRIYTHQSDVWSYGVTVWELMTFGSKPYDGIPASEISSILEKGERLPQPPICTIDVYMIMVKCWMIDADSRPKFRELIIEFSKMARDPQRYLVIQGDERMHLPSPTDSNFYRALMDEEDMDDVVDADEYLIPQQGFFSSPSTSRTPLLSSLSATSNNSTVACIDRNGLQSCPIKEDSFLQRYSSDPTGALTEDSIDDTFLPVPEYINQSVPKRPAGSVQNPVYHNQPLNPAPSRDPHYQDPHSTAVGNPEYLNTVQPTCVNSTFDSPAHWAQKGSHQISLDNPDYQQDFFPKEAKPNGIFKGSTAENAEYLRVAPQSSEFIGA
In assay [8] the target is Follistatin-related protein 3 (Homo sapiens) (UniProt O95633). As to the kind of experiment: compounds binding follistatin-related protein 3 – biochemical, small-molecule microarray, 635 nm fluorescence, primary screen (AID 1105).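 Further: score merges emission near 667 nm and signal to noise per printed spot across three slides.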 The note with it: FSTL3 binding, higher = more signal.
Chain of Follistatin-related protein 3 (Homo sapiens) (O95633 whole entry, looked up): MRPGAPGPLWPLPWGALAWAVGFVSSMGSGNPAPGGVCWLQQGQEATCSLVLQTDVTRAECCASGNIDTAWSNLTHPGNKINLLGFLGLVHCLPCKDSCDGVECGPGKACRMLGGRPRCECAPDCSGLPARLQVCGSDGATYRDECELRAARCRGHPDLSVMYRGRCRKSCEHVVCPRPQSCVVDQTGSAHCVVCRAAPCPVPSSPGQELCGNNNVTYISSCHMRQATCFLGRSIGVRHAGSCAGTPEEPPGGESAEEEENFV
Assay [9] deals with Dickkopf-related protein 1 (Homo sapiens) (UniProt O94907). As to the kind of experiment: small molecules binding DKK1 protein – biochemical, small-molecule microarray, 635 nm fluorescence scan, primary screen (AID 1106).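 Further: score merges emission near 667 nm with signal to noise over three replicate slides.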 The note with it: higher = more signal.
Chain of Dickkopf-related protein 1 (Homo sapiens) (O94907 whole entry, looked up): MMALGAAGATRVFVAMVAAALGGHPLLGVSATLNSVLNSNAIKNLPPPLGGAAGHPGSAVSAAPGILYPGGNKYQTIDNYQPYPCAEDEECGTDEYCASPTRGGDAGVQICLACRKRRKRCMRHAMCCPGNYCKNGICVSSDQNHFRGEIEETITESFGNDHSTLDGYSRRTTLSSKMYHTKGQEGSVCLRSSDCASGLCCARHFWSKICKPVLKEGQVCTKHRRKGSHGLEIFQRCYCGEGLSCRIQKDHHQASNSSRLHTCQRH
Assay [10] deals with Inhibin beta A chain (activin A). The assay can be described thus: small molecules binding activin A – biochemical, small-molecule microarray, 635 nm fluorescence scan, primary screen (AID 1107).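 Further: mouse activin A protein probed at 4.33 µg/mL on printed slides; score merges bound-protein fluorescence near 667 nm with spot signal-to-noise.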 The note with it: INHBA, higher = more signal.
Assay [11] deals with Human papillomavirus type 1a protein E7 (residues 44-93). As to the kind of experiment: small molecules binding HPV E7 44-93 – biochemical, small-molecule microarray, residues 44-93, 635 nm fluorescence, primary screen (AID 1108).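 Further: E7 fragment applied at 1 µg/mL in TBST for 1 h at 4 C; score combines spot fluorescence with its signal to noise ratio.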 The note with it: fluorescence 635 nm, higher = more signal.
Assay [12] is described as follows: hepatitis C replication reporter changes, two-sided – Huh7 cells, luciferase reporter, HCV replication inhibitor project, primary screen (AID 1109).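 Further: huh7 hepatoma cells harbouring a luciferase neomycin HCV replicon reporter; luciferase luminescence as measure of HCV replicon replication; test concentration not given here.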 The note with it: Huh7 HCV replicon luciferase reporter, 48 h; higher = more signal. (A reporter such as luciferase makes a cellular process visible.)
For assay [13], the target named is Left-right determination factor 2 (Homo sapiens) (UniProt O00292). As to the kind of experiment: small molecules binding LEFTY2 protein – biochemical, small-molecule microarray, 635 nm fluorescence scan, primary screen (AID 1110). The note with it: higher = more signal.
Chain of Left-right determination factor 2 (Homo sapiens) (O00292 whole entry, looked up): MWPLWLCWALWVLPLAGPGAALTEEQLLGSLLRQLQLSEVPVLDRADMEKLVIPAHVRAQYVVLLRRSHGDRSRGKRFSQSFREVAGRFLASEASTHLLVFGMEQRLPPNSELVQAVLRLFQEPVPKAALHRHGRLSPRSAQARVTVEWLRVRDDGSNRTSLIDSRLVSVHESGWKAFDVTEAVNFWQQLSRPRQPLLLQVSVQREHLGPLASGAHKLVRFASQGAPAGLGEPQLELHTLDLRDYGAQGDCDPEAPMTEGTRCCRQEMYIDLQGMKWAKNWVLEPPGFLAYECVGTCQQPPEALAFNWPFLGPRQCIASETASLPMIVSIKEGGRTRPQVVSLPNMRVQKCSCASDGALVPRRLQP
The target of assay [14] is Calmodulin-1 (Homo sapiens) (UniProt P0DP23). As to the kind of experiment: small molecules binding calmodulin-1 with EGTA – biochemical, small-molecule microarray, Cy5-labelled CALM1, profiling panel (AID 1111).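 Further: labelled calmodulin applied in Tris saline Tween buffer holding calcium plus EGTA and DTT.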 The note with it: Cy5-CALM1 binding fluorescence, higher = more signal.
Assay [15] shares this target. The assay can be described thus: small molecules binding Ca-loaded calmodulin-1 – biochemical, small-molecule microarray, Cy5-labelled CALM1, plus calcium, artefact control for SMM control-protein annotation, profiling panel (AID 1112).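 Further: score merges spot fluorescence with signal to noise from triplicate slides.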 The note with it: Cy5-CALM1 binding fluorescence, higher = more signal.
Assay [16] can be described thus: probe aWnt5a binding to arrayed compounds – biochemical, biotinylated probe, 635/667 nm fluorescence, primary screen (AID 1113).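 Further: score merges 667 nm fluorescence intensity with signal-to-noise per printed feature.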 The note with it: small-molecule microarray, higher = more signal.
Assay [17] is described as follows: probe aShh binding to arrayed compounds – biochemical, biotinylated probe, 635/667 nm fluorescence, primary screen (AID 1114).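 Further: probe is biotin-labelled aShh protein from a stem cell growth factor screen; measures binding of labelled protein to compounds printed on the slide; score merges feature fluorescence at 667 nm with signal-to-noise.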 The note with it: small-molecule microarray, higher = more signal.
A short description of assay [18]: probe aNog binding to arrayed compounds – biochemical, biotinylated probe, 635/667 nm fluorescence, primary screen (AID 1115).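 Further: probe is biotinylated aNog protein used at 0.15 µg/mL for 1 h at 4 C; z-score combines 667 nm fluorescence of each spot with its signal to noise.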 The note with it: small-molecule microarray, higher = more signal.
Assay [19] addresses Torsin-1A-interacting protein 1 (Homo sapiens) (UniProt Q5JTV8). As to the kind of experiment: compound microarray binding of lysate hLAP1 – cell lysate, small-molecule microarray, COS7 lysate, 635/667 nm fluorescence, primary screen (AID 1116). The note with it: 635 nm fluorescence, higher = more signal.
In assay [20] the target is Alpha-bungarotoxin (Bungarus multicinctus) (UniProt P60615). The assay can be described thus: compounds binding labelled alpha-BTX control protein – biochemical, small-molecule microarray, Alexa647 label, 635/667 nm fluorescence, artefact control for SMM control protein annotation, profiling panel (AID 1117). The note with it: alpha-BTX-A647 binding fluorescence, higher = more signal.
Chain of Alpha-bungarotoxin (Bungarus multicinctus) (P60615 whole entry, looked up): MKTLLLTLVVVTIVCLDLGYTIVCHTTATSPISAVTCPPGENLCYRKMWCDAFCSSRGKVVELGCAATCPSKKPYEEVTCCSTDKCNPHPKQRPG

Active and inactive are the calls of the source.

Chain of Torsin-1A-interacting protein 1 (Homo sapiens) (Q5JTV8 whole entry, looked up): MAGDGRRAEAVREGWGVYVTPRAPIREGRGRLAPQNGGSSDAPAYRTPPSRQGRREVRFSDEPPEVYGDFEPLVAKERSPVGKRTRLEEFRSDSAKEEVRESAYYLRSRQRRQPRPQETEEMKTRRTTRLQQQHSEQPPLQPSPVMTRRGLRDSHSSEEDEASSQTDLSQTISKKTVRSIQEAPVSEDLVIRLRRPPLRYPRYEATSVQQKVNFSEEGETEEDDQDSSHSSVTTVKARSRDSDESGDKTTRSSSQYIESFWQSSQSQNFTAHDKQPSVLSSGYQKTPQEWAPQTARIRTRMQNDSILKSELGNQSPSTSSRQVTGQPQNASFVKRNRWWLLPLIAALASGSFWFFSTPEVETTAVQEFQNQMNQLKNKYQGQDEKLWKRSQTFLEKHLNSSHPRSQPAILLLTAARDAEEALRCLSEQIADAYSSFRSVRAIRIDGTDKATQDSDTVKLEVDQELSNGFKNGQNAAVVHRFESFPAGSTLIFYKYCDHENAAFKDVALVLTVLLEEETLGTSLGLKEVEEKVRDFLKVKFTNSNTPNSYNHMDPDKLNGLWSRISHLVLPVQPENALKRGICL
Chain of Fibroblast growth factor 10 (Homo sapiens) (O15520 whole entry, looked up): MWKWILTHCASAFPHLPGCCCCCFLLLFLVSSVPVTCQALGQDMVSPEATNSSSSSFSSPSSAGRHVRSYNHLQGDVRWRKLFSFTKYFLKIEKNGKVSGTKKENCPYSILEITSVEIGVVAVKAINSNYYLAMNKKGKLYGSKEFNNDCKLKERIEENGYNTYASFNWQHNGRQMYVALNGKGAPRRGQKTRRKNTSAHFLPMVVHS

Consider `C=CCOC(=O)[C@H]1[C@@H]2C(=O)O[C@@H](c3ccccc3)[C@@H](c3ccccc3)N2[C@@H](c2ccc(OCCOC(=O)[C@H]3C[C@H]4C(=O)N5CCC[C@H]5C(=O)N4[C@H]3c3cccc(OCCO)c3)cc2)[C@]12C(=O)Nc1ccccc12`, for which the composite z-score was 1.52 in [1]; -0.125 in assay [2]; 0.297 in assay [3]; 0.795 in [5]; 1.31 in [6]; 0.649 in [7]. The composite z-score in assay [8] worked out at 0.978; in assay [9], 0.732; in [10], 0.186; in assay [11], 1.05; in assay [13], 0.427; in assay [14], 0.384. Also, the composite z-score in assay [15] is 0.0829; in [16], -0.0607; in [17], 0.263; in assay [18], 0.228; in assay [19] it was 0.925; in assay [20] it was 1.64. Moreover, the z-score is -0.676 (inactive) in [4] and -1.01 in [12].

Regarding `CC(C)(C)OC(=O)CC[C@]1(C(=O)NCc2ccccc2)COC(c2ccc(OCCCO)cc2)=N1`, the composite z-score is 1.31 in [1]; 1.07 in assay [2]; 1.21 in [3]; 0.361 in assay [5]; 0.319 in [6]; -0.716 in assay [7]. The composite z-score is -0.334 in [8]; -1.17 in assay [9]; 0.469 in [10]; 0.326 in assay [11]; -0.632 in [13]; 0.98 in assay [14]. Further, the composite z-score was 1.11 in assay [15]; -0.001 in assay [16]; -0.138 in assay [17]; 1.31 in assay [18]; 2.07 in assay [19]; 2.47 in assay [20]. For the same compound, the values for the z-score in assay [4] and in [12] were -0.264 (inactive) and -0.605, respectively.

For `CC(CO)N1C(=O)[C@@H]2C3C(=O)OCCC/C=C\[C@H]3OC23C=CCN(Cc2ccccc2)C(=O)[C@@H]13` (stereo not given in full), the composite z-score is 0.608 in [1]; -0.206 in assay [2]; 0.0202 in assay [3]; -0.559 in [5]; -0.236 in assay [6]; -0.794 in assay [7]. The composite z-score is -0.639 in assay [8]; -0.386 in assay [9]; 1.21 in [10]; -0.412 in assay [11]; -0.784 in [13]; -0.182 in assay [14]. Further, the composite z-score is -0.292 in [15]; -0.176 in [16]; -0.0769 in assay [17]; -0.036 in assay [18]; -0.307 in assay [19]; -1.53 in assay [20]. Also, the z-score in assay [4] was -0.992 (inactive); in assay [12] it was -0.159.

Turning to `C=CCC(OC(C)=O)[C@@H]1[C@@H](N(Cc2ccc(-c3cccc(C(F)(F)F)c3)o2)C(=O)c2ccc(-c3ccccc3)cc2)c2cc(OCCCO)ccc2N1C(=O)Cc1ccc(OC)cc1` (stereo not given in full), the composite z-score in assay [1] is -0.0081; in assay [2] it was 0.109; in [3], 0.796; in assay [5] it was -0.0385; in assay [6] it was -0.661; in assay [7], -0.574. Further, the composite z-score was -0.201 in assay [8]; -0.361 in [9]; 1.44 in assay [10]; -0.0271 in assay [11]; -0.236 in assay [13]; -1.05 in assay [14]. Also, the composite z-score in [15] was 0.897; in [16], -0.104; in assay [17] it was -0.0931; in assay [18], -0.0086; in assay [19], -0.0085; in assay [20] it was 0.497. Also, the z-score in [4] was -1.07 (inactive); in [12], -0.169.

For the compound `COc1ccc(C#Cc2ccc3c(c2)[C@]2(C(=O)N3)[C@H](c3ccc(O)cc3)N3[C@H](c4ccccc4)[C@H](c4ccccc4)OC(=O)[C@H]3[C@@H]2C(N)=O)cc1`, the composite z-score in assay [1] was 0.348; in [2], -0.0576; in assay [3], 0.698; in assay [5] it was -0.425; in assay [6], -0.381; in [7], -1.06. Moreover, the composite z-score is -1.08 in assay [8]; -0.67 in assay [9]; 0.227 in assay [10]; 0.53 in [11]; -1.07 in [13]; 0.0315 in assay [14]. In addition, the composite z-score in assay [15] is 1.03; in assay [16] it was -0.136; in [17] it was 0.0735; in [18], 0.482; in [19] it was -0.203; in assay [20] it was 0.997. Besides, the values for the z-score in assay [4] and in [12] were 6.64 (inactive) and -1.68, respectively.

For the origin of these results see PubChem BioAssay.
